A selection: hits, their analogues and other compounds. The true share with any hit is near 1.8%.
LYPLA2 inh – blocks human lysophospholipase 2, a PME1 counter-screen; O95372; recombinant LYPLA2, FP-Rh probe fluorescence polarization; inhibition, % at 5.9 µM; 0.38% of 320,000 active; AID 2177;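 active = inhibition above the screen-wide mean plus 3 SD, limit set per campaign, cut at about 26% in these data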;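 also: 0% = LYPLA2 with DMSO and 100% = wells lacking LYPLA2 enzyme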
Target sequence (O95372 whole entry, looked up): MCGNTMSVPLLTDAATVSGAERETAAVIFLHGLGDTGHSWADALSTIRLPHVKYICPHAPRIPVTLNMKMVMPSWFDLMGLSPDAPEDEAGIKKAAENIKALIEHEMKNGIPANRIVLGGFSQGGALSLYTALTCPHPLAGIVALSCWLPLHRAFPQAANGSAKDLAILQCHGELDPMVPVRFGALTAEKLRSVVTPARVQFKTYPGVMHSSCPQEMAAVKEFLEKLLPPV
GSTO1 inh – blocks human GSTO1 in RBBP9 counter-screen; recombinant GSTO1, activity-based probe fluorescence polarization; inhibition, % at 5.96 µM; 1.1% of 300,000 active;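 active = inhibition above the campaign mean inhibition plus 3 SD, cut at about 35% in these data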;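 also: 0% = GSTO1-1 with DMSO and 100% = wells lacking GSTO1-1 enzyme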
Target sequence (P78417 whole entry, looked up): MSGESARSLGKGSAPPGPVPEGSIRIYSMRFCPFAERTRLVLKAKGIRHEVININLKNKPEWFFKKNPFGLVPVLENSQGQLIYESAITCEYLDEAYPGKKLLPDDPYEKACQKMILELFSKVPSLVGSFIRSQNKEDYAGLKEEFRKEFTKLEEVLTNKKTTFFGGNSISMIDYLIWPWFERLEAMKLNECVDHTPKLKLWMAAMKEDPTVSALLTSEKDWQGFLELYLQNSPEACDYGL
Fam108B inh – blocks mouse Fam108B hydrolase in RBBP9 counter-screen; recombinant Fam108B, FP-Rh probe fluorescence polarization; inhibition, % at 9.51 µM; 0.33% of 300,000 active;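 active = inhibition above the screen mean inhibition plus 3 SD, computed separately per campaign, cut at about 18% in these data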;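 also: inhibitors lower polarization as less probe binds the enzyme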
PAD4 FP inh – blocks human protein arginine deiminase 4; 0.41% of 330,000 active; Q9UM07; recombinant PAD4, RCA probe fluorescence polarization; inhibition, % at 6.36 µM;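 active = percent inhibition above a cutoff equal to the mean of all tested compounds plus 3 SD, cut at about 15% in these data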;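 also: 0% = PAD4 with RCA probe and DMSO and 100% = probe without PAD4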
LYPLA1 counter – LYPLA1 (human) inhibition in PME1 counter-screen; O75608; recombinant LYPLA1, FP-Rh probe fluorescence polarization; inhibition, % at 5.9 µM; 0.16% of 320,000 active;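 active = inhibition above the mean of all tested compounds plus 3 SD, set per campaign, cut at about 14% in these data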;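 also: inhibitors block serine hydrolase probe labeling of LYPLA1 so polarization falls; 0% = enzyme with DMSO and 100% = wells lacking LYPLA1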
PME-1 inh – PME-1 (human) inhibition | recombinant PME-1, FP-Rh probe fluorescence polarization | 0.53% of 320,000 active | Q9Y570 | inhibition, % at 5.9 µM | AID 2130;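 active = inhibition above the campaign mean of all compounds plus 3 SD, cut at about 26% in these data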;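 also: competitive labeling of PME-1 active site by serine hydrolase directed probe; 0% = PME-1 with DMSO and 100% = wells lacking PME-1 enzyme; inhibitors block probe labeling so polarization falls and inhibition rises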
GSTO1 inh conf – confirmation of human GSTO1 inhibitors. AID 2176. recombinant GSTO1, probe fluorescence polarization. 54% of 2,400 active. shares compounds with GSTO1 inh. inhibition, % at 5.96 µM;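 active = inhibition above the primary screen's cutoff, its mean inhibition plus 3 SD, cut at about 35% in these data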;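 also: loss of polarization as inhibitors block binding of rhodamine sulfonate ester activity probe; 0% = GSTO1 with DMSO and 100% = wells lacking GSTO1 enzyme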
GSTO1 recomb ABPP – inhibitors of recombinant human GSTO1 | inhibition, % at 1 µM | shares compounds with GSTO1 inh | 30% of 130 active | gel ABPP SE-Rh probe fluorescence;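 active = inhibition of the enzyme GSTO1 above about 75%, limit read from the data; inactive = inhibition below that limit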
An asterisk follows results filed as active; . = no result given.

SMILES	LYPLA2 inh	GSTO1 inh	Fam108B inh	PAD4 FP inh	LYPLA1 counter	PME-1 inh	GSTO1 inh conf	others
O=c1[nH]c(C2CCN(S(=O)(=O)c3ccccc3C(F)(F)F)CC2)nc2c1nnn2Cc1cccc(F)c1	-18.6	47.0*	-2.8	-1.3	-8.2	18.6	50.5*
CCOC(=O)c1sc2nc(C)nc(SCC(=O)NC3CCS(=O)(=O)C3)c2c1C (configuration not stated)	0.5	-23.3	2.5	-2.8	-4.0	4.7	.
COc1ccc(CC2=CC(=O)c3ccccc3C2=O)cc1	0.2	67.2*	9.8	-10.3	-2.7	11.5	15.4
COc1cccc(N(C(=O)CCl)C(C(=O)NCCc2ccccc2)c2cccs2)c1 (configuration not stated)	-0.5	93.8*	-4.4	11.0	-1.8	-4.5	95.3*	GSTO1 recomb ABPP=75.0*
COCC(=O)Nc1c(C(=O)Nc2ccc3c(c2)OCO3)oc2ccccc12	-2.9	2.1	5.9	3.4	-2.6	-3.2	.
Cc1ccc(S(=O)(=O)N(CC2CO2)c2cccc([N+](=O)[O-])c2)cc1 (configuration not stated)	3.7	96.7*	0.9	-1.5	0.4	6.5	96.6*	GSTO1 recomb ABPP=59.0
CC(C)C(=O)N(c1cc2sc(=O)oc2c2ccccc12)S(=O)(=O)c1cccs1	8.8	85.3*	5.8	10.8	-4.9	-0.9	42.6*
O=C(CCl)N=c1sccn1Cc1ccc(Cl)cc1Cl	-5.5	75.9*	-4.1	1.1	-6.9	0.8	90.8*
O=C(NCCc1ccc(Cl)cc1)C1CCCN1C(=O)Nc1ccc(F)cc1 (configuration not stated)	-7.3	-1.1	1.1	-0.3	-1.5	9.2	.
O=C(CSc1nnc(-c2ccncc2)o1)NC1C2CC3CC(C2)CC1C3 (configuration not stated)	-2.5	7.4	1.8	-4.5	2.2	-2.8	.
CCN(C[C@H]1N[C@@](C)(C(=O)OC)[C@H]2C(=O)N(C)C(=O)[C@@H]12)C(=O)COC	.	.	.	-8.5	.	.	.
COc1ccc(NC(=O)CSc2nnc(-c3cccs3)n2N)c(OC)c1	-0.9	10.4	-2.3	-2.8	2.2	7.1	.
Cc1cc2c3c(c1)C1(SCC(=O)N1c1ccc(F)cc1)C(=O)N3C(C)(C)CC2C (configuration not stated)	6.2	-12.5	-0.9	14.6	0.6	-1.3	.
O=C(Oc1ccc2ccccc2c1)c1ccco1	7.0	9.2	1.3	-3.5	3.0	-4.0	.
COc1ccc(N(CC2CO2)S(=O)(=O)c2ccc(C)cc2)cc1 (configuration not stated)	-0.1	80.7*	2.2	1.1	-1.0	-3.1	85.3*	GSTO1 recomb ABPP=26.0
Cc1cccc(S(=O)(=O)Nc2cccc3c2C(=O)c2ccccc2-3)c1	-12.5	-10.7	-0.7	0.1	-7.0	-2.4	.
CC(C)C1Nc2ccc(S(N)(=O)=O)cc2C2C=CCC21 (configuration not stated)	7.4	16.5	5.3	-13.0	-2.8	3.8	.
O=[N+]([O-])c1cncc([N+](=O)[O-])c1Nc1cccc(O)c1	-4.2	70.0*	2.3	6.3	-0.2	-2.4	13.2
COc1cccc(NC(=O)[C@H](CC(C)C)NC(=O)N2CCn3c2nc2ccccc23)c1	-1.9	-2.8	-1.9	4.1	-4.8	-8.3	.
CC(/C=C1\SC(=S)N(NS(=O)(=O)c2ccccc2)C1=O)=C\c1ccccc1	-3.2	40.2*	2.6	-0.1	-0.8	-0.1	31.8
CC(C)c1ccccc1NC(=O)COC(=O)c1cc(=O)[nH]c(=O)[nH]1	-1.5	-2.6	-4.9	0.3	-5.0	-1.6	.
CCc1cc(C(=O)N=Nc2c(O)[nH]c3c(Br)cc(Br)cc23)c2ccccc2n1	1.5	74.8*	3.1	-11.8	-2.0	12.1	20.1
C=CCN1C=C2C(=O)C(C)(OC(=O)CCC(=O)OC)C(=O)C(Br)=C2C=C1c1ccc(OC)cc1 (configuration not stated)	8.4	61.2*	4.7	-6.1	9.8	6.0	69.2*
CCCCNC(=O)NC1(C(F)(F)F)Oc2ccccc2O1	-3.7	54.9*	-2.8	-3.7	-6.0	-2.2	4.0
CCOc1ccc(C(c2c(C)[nH][nH]c2=O)c2c(C)[nH][nH]c2=O)cc1OC	-1.1	42.1*	1.1	7.5	-1.9	-9.0	1.1
CCOc1cc(/C=C2/SC(=S)N(Cc3ccccc3)C2=O)ccc1O	-46.5	-115.5	-40.3	-69.8	-26.5	-177.8	.
